Consider 13 compounds from PubChem BioAssay (NCI).

Among the test systems are SR leukemia; RPMI-8226 leukemia; OVCAR-8 ovarian; OVCAR-5 ovarian; OVCAR-4 ovarian; SK-OV-3 ovarian; IGROV1 ovarian; OVCAR-3 ovarian; HS 578T breast; NCI/ADR-RES ovarian.
Holding throughout (assay): NCI-60 one-dose screen, 48 h (100 = growth as untreated, 0 = no growth, -100 = all killed)
Holding throughout (conditions): 10 µM unless noted

Each structure is given as a SMILES string. Compounds without any hit were thinned out: in the full panel of roughly 83,000, 20% have a hit.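 Single-dose data. Exposure time 48 hours. Values below 10 considered active.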 A number with no mark means an inactive call. Calls of active or inactive are those of the source.

In the case of `CCOC(=O)c1c(NC(=O)c2ccc(OC)cc2)sc2c(CN(C)C)c(O)ccc12`, the growth in the assay on SR leukemia was -21.5% (active); with RPMI-8226 leukemia, 15.8%; with OVCAR-8 ovarian it was 84.2%; in the assay with OVCAR-5 ovarian, 90.6%; with OVCAR-4 ovarian it was 85.2%; in the assay on SK-OV-3 ovarian, 99.6%. The growth in the assay with IGROV1 ovarian was 90.7%; in the assay on OVCAR-3 ovarian, 106%; in the assay on HS 578T breast, 88.9%; in the assay with NCI/ADR-RES ovarian it was 84.5%.

`Cn1cc(-c2csc(-c3cn(C)c4ccc(Br)cc34)n2)c2cnccc21`: the growth in the assay on SR leukemia is -29.6% (active); with RPMI-8226 leukemia, -37.3% (active); in the assay on OVCAR-8 ovarian it was -49.4% (active); in the assay with OVCAR-5 ovarian, -67.3% (active); with OVCAR-4 ovarian, -50.9% (active); with SK-OV-3 ovarian it was 96.5%. Also, the growth in the assay on IGROV1 ovarian is -91.5% (active); in the assay with OVCAR-3 ovarian, -92.9% (active); in the assay on HS 578T breast, -40% (active); with NCI/ADR-RES ovarian, -69.5% (active).

For `CC1=NN(c2ccc(Cl)cc2)CC1(C)N=O` (stereo not given), the growth with SR leukemia was 33%; in the assay on RPMI-8226 leukemia, 89.3%; in the assay on OVCAR-8 ovarian, 88.2%; in the assay on OVCAR-5 ovarian, 126%; in the assay with OVCAR-4 ovarian, 77.3%; in the assay with SK-OV-3 ovarian, 114%. Moreover, the growth in the assay on IGROV1 ovarian is 103%; in the assay with OVCAR-3 ovarian, 62.1%; in the assay with HS 578T breast, 82.9%; in the assay on NCI/ADR-RES ovarian, 94.4%.

On to `CCOC(=O)n1cc(-c2nonc2-c2cn(C)c3ccccc23)c2ccccc21`, for which the growth in the assay on SR leukemia is 19.7%; with RPMI-8226 leukemia, 38.9%; in the assay on OVCAR-8 ovarian, 51.6%; with OVCAR-5 ovarian it was 55.6%; in the assay with OVCAR-4 ovarian, 59.9%; in the assay on SK-OV-3 ovarian it was 45%. Moreover, the growth with IGROV1 ovarian was 46.8%; with OVCAR-3 ovarian, 25.1%; in the assay with HS 578T breast it was 29.3%; in the assay with NCI/ADR-RES ovarian, 15.2%.

Regarding `COc1ccc(C2CC(c3ccc4c(c3)OCO4)=Nc3c(N)ncnc3N2)cc1` (stereo not given), the growth in the assay with SR leukemia is 86.4%; in the assay on RPMI-8226 leukemia, 55.7%; in the assay on OVCAR-8 ovarian it was 103%; in the assay on OVCAR-5 ovarian, 82.9%; in the assay with OVCAR-4 ovarian, 102%; in the assay with SK-OV-3 ovarian it was 103%. Also, the growth in the assay with IGROV1 ovarian was 104%; in the assay on OVCAR-3 ovarian it was 151%; in the assay with HS 578T breast, 103%; with NCI/ADR-RES ovarian, 92.3%.

With `CS(=O)(=O)Nc1cncc(-c2ccc3ncnc(Nc4ccc(F)c(Cl)c4)c3c2)c1`, the growth was 23.3% with SR leukemia; 15.7% with RPMI-8226 leukemia; 47.1% in the assay with OVCAR-8 ovarian; 33.3% in the assay with OVCAR-5 ovarian; 63.4% in the assay with OVCAR-4 ovarian; -0.027% (active) with SK-OV-3 ovarian. The growth in the assay on IGROV1 ovarian was -17.2% (active); with OVCAR-3 ovarian, 22.1%; in the assay with HS 578T breast, 3.01% (active); with NCI/ADR-RES ovarian it was 84%.

For `CCCCCCNc1nc(NCCCCCC)c2[nH]c(NCCCCCC)nc2n1`, the growth in the assay with SR leukemia was -33.4% (active); in the assay on RPMI-8226 leukemia it was -29.4% (active); in the assay on OVCAR-8 ovarian it was 57.3%; with OVCAR-5 ovarian it was -7.94% (active); with OVCAR-4 ovarian, -16% (active); in the assay on SK-OV-3 ovarian, 102%. Moreover, the growth in the assay with IGROV1 ovarian was 68.8%; with OVCAR-3 ovarian it was 26.5%; with HS 578T breast, 55.7%; with NCI/ADR-RES ovarian, 90.3%.

For `CC(=O)c1cc(-c2ccccc2N)n(-c2ccc3c(c2)OCO3)c1C`, the growth was 14% in the assay with SR leukemia; 19.8% with RPMI-8226 leukemia; 18.7% in the assay on OVCAR-8 ovarian; 30% in the assay with OVCAR-5 ovarian; 48.3% with OVCAR-4 ovarian; 33.7% with SK-OV-3 ovarian. Moreover, the growth is 22% in the assay on IGROV1 ovarian, 5.55% (active) with OVCAR-3 ovarian, 32.6% in the assay with HS 578T breast and 13.1% in the assay with NCI/ADR-RES ovarian.

With `COc1ccc(C(O)c2cc3c(N)c(C(=O)Nc4cccc(Cl)c4)sc3nc2C)cc1` (stereo not given), the growth in the assay with SR leukemia is 13.2%; in the assay on RPMI-8226 leukemia it was 15.8%; in the assay with OVCAR-8 ovarian, 13.5%; with OVCAR-5 ovarian, 28.5%; with OVCAR-4 ovarian it was 50.7%; in the assay on SK-OV-3 ovarian, 19%. Moreover, the growth was 24.5% in the assay with IGROV1 ovarian, 7.47% (active) in the assay on OVCAR-3 ovarian, -8.06% (active) in the assay with HS 578T breast and 13.2% with NCI/ADR-RES ovarian.

For the compound `O=C1/C(=C/c2cccc([N+](=O)[O-])c2)COc2ccc(O)cc21`, the growth with SR leukemia was 8.9% (active); in the assay with RPMI-8226 leukemia it was -22.9% (active); in the assay with OVCAR-8 ovarian it was 31.2%; in the assay with OVCAR-5 ovarian it was 54.8%; in the assay on OVCAR-4 ovarian it was 74.4%; with SK-OV-3 ovarian, 111%. Also, the growth with IGROV1 ovarian was 33.8%; in the assay with OVCAR-3 ovarian, 34.4%; in the assay on HS 578T breast, 33.7%; with NCI/ADR-RES ovarian it was 42%.

For the compound `O[C@@H](c1cc(C(F)(F)F)nc2c(C(F)(F)F)cccc12)[C@H]1CCCCN1`, the growth in the assay with SR leukemia is 8.64% (active); with RPMI-8226 leukemia it was 68.9%; with OVCAR-8 ovarian, 76.7%; in the assay with OVCAR-5 ovarian, 77.7%; with OVCAR-4 ovarian, 62.6%; in the assay with SK-OV-3 ovarian, 82.7%. Besides, the growth is 51.7% with IGROV1 ovarian, 63.1% with OVCAR-3 ovarian, 58.2% with HS 578T breast and 61.9% with NCI/ADR-RES ovarian.

For `CC1=C(C(=O)n2c3ccccc3c3ccccc32)C(c2cccc([N+](=O)[O-])c2)C(C(=O)n2c3ccccc3c3ccccc32)=C(C)N1`, the growth is 68.5% in the assay on SR leukemia; 93.4% in the assay with RPMI-8226 leukemia; 99.4% in the assay with OVCAR-8 ovarian; 99.2% with OVCAR-5 ovarian; 103% in the assay on OVCAR-4 ovarian; 97.7% in the assay on SK-OV-3 ovarian. In addition, the growth in the assay on IGROV1 ovarian is 98.4%; in the assay on OVCAR-3 ovarian, 100%; in the assay on HS 578T breast, 96.5%; with NCI/ADR-RES ovarian it was 98.7%.

For `COc1cc(C(=O)c2c(N)ncn2-c2ccccc2)cc(OC)c1OC`, the growth in the assay with SR leukemia is 122%; with RPMI-8226 leukemia, 136%; in the assay on OVCAR-8 ovarian, 101%; with OVCAR-5 ovarian, 102%; with OVCAR-4 ovarian, 101%; with SK-OV-3 ovarian, 95.4%. The growth is 88.1% in the assay with IGROV1 ovarian, 99.2% in the assay with OVCAR-3 ovarian, 98.5% in the assay on HS 578T breast and 82.5% with NCI/ADR-RES ovarian.
